# Hits are enriched below; roughly 2.3% of the tested compounds scored in any of these assays.
# GLD-1 RNA inh – GLD-1/TGE RNA complex disruptors, primary screen, biochemical, fluorescence polarization | 320,000 tested, 0.44% active | inhibition, % at 5.96 µM | AID 2280, 2010 | purified GLD-1 + fluorescein TGE RNA;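 active = percent inhibition above a per-plate cutoff, the plate mean of test compounds plus 3 SD, cut at about 30% in these data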;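 note: 0% = DMSO wells with GLD-1 and probe and 100% = wells lacking GLD-1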
# Mcl1 Noxa PPI – Mcl-1/Noxa binding inhibitors, primary screen, biochemical, TR-FRET, 1536-well. AID 1022, 2008. 220,000 tested, 1.5% active. inhibition, % at 21.7 µM. Induced myeloid leukemia cell differentiation protein Mcl-1 (Homo sapiens), Q07820. TR-FRET Mcl-1/Noxa peptide binding, 2 h;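 active = compounds that cut the protein-peptide binding signal by more than 50% relative to plate controls in a single-dose test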;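 note: His-tagged Mcl-1 with rhodamine Noxa BH3 peptide and terbium anti-His antibody; 0% = Mcl-1 plus Noxa peptide wells and 100% = peptide-only wells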
# Target sequence (Q07820 whole entry, looked up): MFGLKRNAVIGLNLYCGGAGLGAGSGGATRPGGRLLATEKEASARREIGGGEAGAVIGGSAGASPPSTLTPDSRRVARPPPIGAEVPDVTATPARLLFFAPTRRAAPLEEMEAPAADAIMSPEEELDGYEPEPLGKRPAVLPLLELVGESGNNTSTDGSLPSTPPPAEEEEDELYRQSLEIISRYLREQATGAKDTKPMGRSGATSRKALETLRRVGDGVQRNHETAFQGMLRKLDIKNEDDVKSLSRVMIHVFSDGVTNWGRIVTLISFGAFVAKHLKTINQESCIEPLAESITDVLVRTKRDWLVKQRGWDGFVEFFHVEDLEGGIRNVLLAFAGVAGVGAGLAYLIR
# Bcl-xL primary – inhibitors of human Bcl-xL, primary screen, biochemical, fluorescence polarization, HTS; Bcl-2-like protein 1 (Homo sapiens), Q07817; GST-Bcl-xL / FITC-Bim BH3 peptide fluorescence polarization; inhibition, % at 10.9 µM; 320,000 tested, 0.7% active; AID 2129, 2009;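 active = inhibition above the mean of all tested compounds plus 3 SD, cutoff set per campaign, cut at about 30% in these data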;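 note: 0% = DMSO wells and 100% = unlabeled Bim-BH3 peptide competitor; inhibitors lower millipolarization by displacing the labeled peptide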
# Target sequence (Q07817 whole entry, looked up): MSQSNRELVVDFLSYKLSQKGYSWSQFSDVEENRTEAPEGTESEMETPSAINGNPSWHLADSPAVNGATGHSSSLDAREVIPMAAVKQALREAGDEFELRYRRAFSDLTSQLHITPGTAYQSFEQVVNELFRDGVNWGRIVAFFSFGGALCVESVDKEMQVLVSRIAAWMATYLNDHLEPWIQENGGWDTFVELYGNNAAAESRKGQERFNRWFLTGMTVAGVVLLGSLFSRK
# Mcl-1 Bim block – inhibitors of Bim peptide binding to Mcl-1, primary screen, biochemical, bead-based flow cytometry, multiplex; Induced myeloid leukemia cell differentiation protein Mcl-1 (Homo sapiens), Q07820; Bim peptide-Mcl-1 binding; inhibition, % at 10 µM; 190,000 tested, 0.1% active; in the data active = inhibition above about 40%;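 note: 0% = no compound tracer wells and 100% = peptide blocker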
# MCL1 BIM primary – inhibitors of MCL1 binding to BIM-BH3, primary screen, biochemical, fluorescence polarization; Induced myeloid leukemia cell differentiation protein Mcl-1 (Homo sapiens), Q07820; GST-MCL1 / FITC-Bim-BH3 fluorescence polarization; inhibition, % at 10.9 µM; 320,000 tested, 0.68% active;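 active = inhibition above the mean inhibition of all tested compounds plus 3 SD, set per campaign, cut at about 40% in these data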;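 note: 0% = DMSO wells and 100% = unlabeled Bim-BH3 peptide control; higher means more loss of mP so more displacement of Bim peptide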
# Mcl1-Bid inh – Mcl-1/Bid binding inhibitors, primary screen, biochemical, TR-FRET, 1536-well. TR-FRET Mcl-1/Bid-Dy647 peptide binding. inhibition, % at 21.7 µM. 220,000 tested, 0.97% active. AID 1021, 2008;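 active = compounds that cut the binding signal by more than half at the single screening dose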;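 note: His-tagged Mcl-1 with europium anti-His antibody binding Bid BH3 peptide; 0% = Mcl-1 plus peptide wells and 100% = peptide-only wells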
# Active calls of the source: *; . = not tested or not shown.
SMILES,GLD-1 RNA inh,Mcl1 Noxa PPI,Bcl-xL primary,Mcl-1 Bim block,MCL1 BIM primary,Mcl1-Bid inh
COc1cc(C(=O)NC2(C(F)(F)F)NC(=O)N(CCCc3ccccc3)C2=O)cc(OC)c1OC (stereo not drawn),6.9,-2.7,-0.1,-2.0,3.1,63.8*
CN(c1ccc(F)cc1)S(=O)(=O)c1ccc2[nH]cc(C(=O)O)c(=O)c2c1,4.4,12.1,4.7,0.0,4.4,57.9*
O=C(CN1C(=O)NC2(CCCCC2)C1=O)Nc1ccc(F)cc1,-1.5,12.7,-6.3,2.0,-1.1,-7.1
CCOC(=O)CC(=O)CSc1nc2cc(C)ccc2cc1C,23.4,19.7,20.9,2.0,28.7,-7.0
O=C(O)c1ccccc1N/N=C/c1c(Sc2nnnn2-c2ccccc2)nc2ccccn2c1=O,-44.5,78.4*,-26.0,.,-47.6,-24.0
O=C(NCCCO)Nc1ccc2nc(-c3ccco3)c(-c3ccco3)nc2c1,53.6*,101.5*,119.5*,31.0,158.4*,54.8*
CN(C)CCCOc1cccc(Oc2ccccc2)c1,4.7,25.5,4.2,-3.0,1.4,52.5*
Cc1ccc(S(=O)(=O)c2cn(C)c3cc(N4CCN(C)CC4)c(F)cc3c2=O)c(C)c1,-0.2,.,4.3,.,8.6,.
Cc1ccccc1NC(=S)N/N=C/c1ccc(O)cc1O,2.3,60.2*,9.4,.,19.5,-255.7
Cc1cc(NC(=O)CSc2nc(-c3ccc(F)cc3)cs2)no1,-9.3,85.7*,-7.5,1.0,-6.9,-41.1
COc1ccc(O)c(C(=O)c2cnc3c(c2)c(C)nn3CCO)c1,-5.1,.,5.0,.,5.4,.
CS(=O)(=O)c1ccc2c(c1)sc1nc(=O)c(/C=C3/C=CC(=O)C(O)=C3)c(N)n12,-20.7,90.3*,1.2,.,-10.0,5.7
Cn1c(=O)c(NC2CCCCC2)c2c3c(cccc31)C(=O)c1ccccc1-2,.,-27.7,.,3.0,.,-8.6
CC(C)N1C(=O)/C(=C\c2nc3ccccc3c(=O)n2-c2ccccc2)c2ccccc21,7.3,19.9,4.1,15.0,-1.7,11.4
CCCSc1nnc(NC(=O)CSc2sc3c(O)cc(=O)[nH]c3c2C#N)s1,1.8,.,19.2,.,39.0,.
Fc1ccc(CSc2ccc(-c3ccco3)nn2)cc1,1.1,4.0,8.4,-4.0,10.5,61.0*
Cc1cc(=O)[nH]c(SCc2ccc(Cl)cc2Cl)n1,-1.1,.,4.0,.,7.4,.
Cc1ccc2nc(-c3ccc(NC(=O)CSc4nc(N)cc(=O)[nH]4)cc3)sc2c1,-4.0,32.0,-9.1,.,-13.6,53.0*
O=C(NN1C(=O)/C(=C/C=C/c2ccco2)SC1=S)c1ccccc1O,-11.7,100.6*,14.0,.,38.1,60.1*
CC(C)OC(=O)C1=C2SCC(=O)N2C(N)=C(C#N)C1,-0.4,10.2,36.6*,0.0,2.0,-38.0
CCOC(=O)c1ccc(N2CCOCC2)c(NC(=O)c2c(-c3ccccc3)noc2C)c1,7.8,-12.3,9.3,.,11.4,2.1
COc1cc(/C=N\Nc2nc(-c3ccc(C)cc3)c(NC(C)=O)s2)ccc1O,-3.6,83.3*,-0.1,.,1.3,-53.2
O=C(COc1ccc(Cl)cc1)NCCNc1ccc([N+](=O)[O-])cc1,0.0,.,1.3,.,2.2,.
C/C(=N\NC(=O)c1cccc(N/N=C(\C)c2cc(O)ccc2O)c1)c1cc(O)ccc1O,6.7,100.5*,17.5,5.0,23.1,-5.7
COc1ccc(COc2ccc(S(=O)(=O)N3CCCC3)cc2C(N)=O)cc1F,0.9,.,5.1,.,6.6,.
SMILES,GLD-1 RNA inh,Mcl1 Noxa PPI,Bcl-xL primary,Mcl-1 Bim block,MCL1 BIM primary,Mcl1-Bid inh
COc1ccc2c3c(cccc13)OC2=O,-0.1,.,0.3,.,-0.7,.
Cc1cccc(NC2=Nc3ccccc3N3C2=Nc2c(c(C)nn2-c2ccccc2)C3c2ccc(O)c(O)c2)c1 (stereo not drawn),-4.7,63.1*,48.3*,4.0,41.7*,-29.1
CC1OC(OC2C(Oc3c(-c4ccc(O)cc4)oc4cc(O)cc(O)c4c3=O)OC(COC3O[C@@H](C)[C@H](O)[C@@H](O)C3O)C(O)C2O)C(O)C(O)C1O (stereo partly drawn),0.1,.,2.6,.,0.7,.
Cc1ccc(Nc2nc(-c3sc(NC(=O)c4cccc(Cl)c4)nc3C)cs2)cc1,-9.2,29.8,-9.6,-4.0,-17.0,-54.5
CN(C)c1ccc(NS(=O)(=O)c2ccc(Cl)cc2)cc1,7.9,60.8*,2.7,0.0,11.5,-8.9
Cc1cccc(OCC(=O)OCC(=O)Nc2sccc2C(N)=O)c1,1.7,.,.,.,.,.
CCOc1ccc(S(=O)(=O)N2CCCCC2)cc1NC(=O)CN1C(=O)NC(C)(c2ccc(C)cc2)C1=O (stereo not drawn),-1.3,.,21.5,.,16.0,.
O=C(Cc1cccs1)N/N=C/C=C\c1ccco1,21.4,90.2*,19.5,-2.0,38.7,-17.0
COc1cc(/C=C(\C#N)c2nc3ccccc3s2)ccc1OCC(=O)Nc1ccccc1,-87.8,17.0,-36.6,0.0,-94.3,78.3*
CCCCC(Sc1nc(N)c(NC(=O)c2ccco2)c(=O)[nH]1)C(=O)O (stereo not drawn),23.8,.,31.1*,.,37.8,.
Cc1cc2nc(-c3ccc(SCC(=O)NC(C)C)nc3)[nH]c2cc1C,-3.8,12.3,3.5,0.0,4.9,-10.2
Cc1cc(C)cc(OCC(=O)Nc2ccccc2C(=O)N2CCOCC2)c1,2.1,.,1.0,.,0.8,.
N#CCSc1nc2cc(C(=O)N3CCC(C(N)=O)CC3)ccc2c2nc3ccccc3n12,4.8,51.4*,9.1,0.0,-1.5,2.4
CC(C)(C)C(=O)c1sc2nc(-c3cccs3)cc(C(F)(F)F)c2c1N,-28.1,7.7,19.9,-3.0,-0.4,-75.2
O=[N+]([O-])c1cc(Cl)c(O)c2ncccc12,.,70.0*,.,0.0,.,-33.3
COC(=O)CCC(=O)OC1(C)C(=O)C2=CN(CCc3ccccn3)C(c3ccc(OC)cc3)=CC2=C(Br)C1=O (stereo not drawn),30.4,.,36.5*,.,40.0*,.
Cn1cnnc1SCC(=O)Nc1cccc(S(=O)(=O)N2CCCCCC2)c1,-8.9,6.4,4.9,-5.0,4.9,-25.5
O=C(C1=NN[C@@H]2C(=O)N(c3cccc(F)c3)C(=O)[C@H]12)c1ccc2ccccc2n1,-1.4,-3.5,1.9,11.0,-1.4,-21.6
O=C(Oc1ccc(/C=N/Nc2ccccc2)cc1)c1ccccc1,-4.5,7.1,4.2,0.0,4.9,-2.4
COc1ccc2nc(C)cc(SCC(=O)N/N=C/c3ccccc3)c2c1,2.9,-14.4,1.8,-4.0,1.9,7.9
COC(=O)c1ccc(CNC(=O)c2ccc3c(c2)S(=O)(=O)N=C2CCCCCN23)cc1,-1.0,.,-9.2,.,-14.1,.
O=C(NC1CCCCC1)C(c1ccc2ncccc2c1)N(Cc1ccccc1)C(=O)c1ccc2c(c1)OCCO2 (stereo not drawn),1.5,61.4*,-0.1,0.0,2.1,85.9*
